# Measurements published in PubChem BioAssay (EPA / NIEHS).
# Calls of active or inactive are those of the source. The calls were made as follows: active = hit-call score of the fitted dose curve at least 0.9, where 1 is the maximum; inactive = score below 0.9.
# Assay: IUF_NPC2-5_viability_120hr: Viability Assessment at 120 hours in the Leibniz Research Institute for Environmental Medicine (IUF) Neural Progenitor Cell Migration and Differentiation Assay (NPC2-5) (AID 2284312)
# How it was run: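 Human fetal (GW 16-19) neural progenitor spheres of 0.3 mm were plated on poly-D-lysine/laminin in N2 differentiation medium and exposed from day 0 for 120 h, with half-medium refresh at day 3. Viability was read as alamar blue resazurin-to-resorufin fluorescence against DMSO.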
row,SMILES,outcome
1,CS(=O)(=O)c1cc(C(F)(F)F)ccc1C(=O)c1cnoc1C1CC1,inactive
2,CS(=O)(=O)c1ccc(C(=O)C2C(=O)CCCC2=O)c([N+](=O)[O-])c1,inactive
3,N#CN=C1SCCN1Cc1ccc(Cl)nc1,inactive
4,CNC(=O)Oc1cccc2ccccc12,inactive
5,CCNC(=O)NC(=O)C(C#N)=NOC,inactive
6,CC(C)(C)C(=O)C(Oc1ccc(Cl)cc1)n1cncn1 (stereo unspecified),inactive
7,CO/N=C(/C1=NOCCO1)c1ccccc1Oc1ncnc(Oc2ccccc2Cl)c1F,inactive
8,CCOP(=O)(OCC)Oc1nc(Cl)c(Cl)cc1Cl,inactive
9,CC1(C)C(C=C(Cl)Cl)C1C(=O)OC(C#N)c1cccc(Oc2ccccc2)c1 (stereo unspecified),inactive
10,COP(=S)(OC)SCn1nnc2ccccc2c1=O,inactive
11,Cc1c(COC(=O)[C@@H]2[C@H](/C=C(\Cl)C(F)(F)F)C2(C)C)cccc1-c1ccccc1,inactive
12,O=C(Nc1ccccc1-c1ccc(Cl)cc1)c1cccnc1Cl,inactive
13,C=C(C)CN(CC)c1c([N+](=O)[O-])cc(C(F)(F)F)cc1[N+](=O)[O-],inactive
14,COC(=O)N(C(=O)N1CO[C@@]2(C(=O)OC)Cc3cc(Cl)ccc3C2=N1)c1ccc(OC(F)(F)F)cc1,inactive
15,CCSC(=O)N1CCCCCC1,inactive
16,CN/C(=N\[N+](=O)[O-])NCc1cnc(Cl)s1,inactive
